Efflux pump mplx: antifungal efflux pump inhibition, Nile Red retention; S. cerevisiae Candida pump triplex; inhibition, % at 10 µM; 330,000 tested, 0.44% active; AID 485275;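 active means plate passing quality check with inhibition over a set limit, or well fluorescence over plate mean plus 4 SD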;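 further: Nile Red retained in pooled yeast measured as flow cytometry median fluorescence; higher means more Nile Red kept so more efflux inhibition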
VLA-4 inh: inhibition in a human VLA-4 binding assay; P13612; VLA-4 expressing cells, ligand binding flow cytometry; inhibition, % (about 7 µM as worked out from the volumes in the protocol); 330,000 tested, 0.2% active; in the data active means inhibition above about 50%
AHR act: human AHR activation. AHR-responsive luciferase reporter cells, luminescence. AID 2796. 320,000 tested, 2.5% active. activation, % at 5 µM. P35869; in the data active means activation above about 47%
ALR H2O2 inh: human ALR oxidase inhibition via reduced H2O2; AID 485317; purified ALR, DTT oxidation, H2O2 HRP-luminol luminescence; inhibition, % (test concentration not listed); P55789; 290,000 tested, 3.8% active;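 active means mean replicate inhibition above about 79%, with every replicate also reaching it, limit read from the data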
Target sequence (P55789 whole entry, looked up): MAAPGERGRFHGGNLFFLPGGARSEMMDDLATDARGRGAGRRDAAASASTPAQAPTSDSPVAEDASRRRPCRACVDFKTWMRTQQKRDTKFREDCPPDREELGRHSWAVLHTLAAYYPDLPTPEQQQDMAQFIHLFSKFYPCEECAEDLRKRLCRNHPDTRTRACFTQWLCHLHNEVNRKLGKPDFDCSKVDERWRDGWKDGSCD
Bfl-1 A1 inh: inhibitors of the anti-apoptotic protein A1, read as caspase activation; AID 2462; 330,000 tested, 0.066% active; caspase activation, % (test concentration not listed); MEF A1-2A-BIM cells, Caspase-Glo 3/7 luminescence, 3 h; percent of clofoctol response, vehicle zero;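 active means over half of replicate activation scores above 10%, or exactly half above 10 with the replicate mean above 10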
Mot1-301 SUMO: blocks SUMOylation pathway, rescuing yeast Mot1-301 growth. S. cerevisiae Mot1-301 growth rescue, ATP luminescence, 38.5C; percent above DMSO median, 100 means doubled. growth rescue, % at 18.8 µM. 320,000 tested, 1% active. AID 2716;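 active means every valid replicate shows activation above 250% relative to neutral control wells; inactive means the rest, any valid replicate at or below 250%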
Large screens that a line does not name were inactive. Compounds with a hit are over-represented: about 7.2% of the library has one in this group of screens.

CCN(CC)c1ccc(/C=N/NC(=O)c2ccoc2C)c(O)c1	none
COc1ccc(N2CCN(C(=O)c3ccc(CS(=O)(=O)c4ccc(OC)cc4)o3)CC2)cc1	none
O=c1cc(CO)oc(C(Nc2ccccn2)c2ccc(F)cc2)c1O (stereo not given)	ALR H2O2 inh 98
CN(C)Cc1ccccc1Sc1ccc(O)cc1O	ALR H2O2 inh 100
COc1ccc(NC(=O)CSc2nnc(-c3ccco3)n2N)cc1Cl	none
Cc1nn(-c2ccccc2)c(C)c1/C=N/NC(=O)c1cc(-c2cccc3ccccc23)n[nH]1	none
CCN(CC)c1ccc(/C=N/NC(=S)NC)c(O)c1	ALR H2O2 inh 98.0
Cc1nc(SCC(=O)c2ccc(F)c(F)c2)[nH]c(=O)c1Oc1ccc(F)cc1	none
CCOC(=O)c1c(NC(=O)Nc2ccccc2)sc(C)c1C	AHR act 49
O=C(CSC(=S)N1CCSCC1)c1ccc(Cl)cc1	none
O=C(CNCc1ccccn1)Nc1ccc([N+](=O)[O-])cc1C(=O)Nc1ccccc1F	AHR act 75 (no result: ALR H2O2 inh)
Cc1ccccc1OCC(=O)Nc1ccccc1C(=O)N1CCCCC1	ALR H2O2 inh 86
CCOc1ccc(CCNC(=O)CCc2nc(-c3ccc(OC)cc3)no2)cc1OCC	none
CCOc1cc(N2CCOCC2)c(OCC)cc1NC(=O)C1=COCCO1	none (no result: ALR H2O2 inh, Bfl-1 A1 inh, Mot1-301 SUMO)
COc1ccc(N2CCN(C(=O)c3ccc(Br)o3)CC2)cc1	ALR H2O2 inh 83.6
CCn1cnc2cc(NCc3cccc(OC)c3O)ccc21	ALR H2O2 inh 94
CC(CNC(=O)C1CCCCC1C(=O)O)c1ccccc1 (stereo not given)	none
COc1cc(Br)c(Br)c(Br)c1N	none
COc1ccc(CCN2C(=O)CC(NNC(=O)c3ccc(F)cc3)C2=O)cc1OC (stereo not given)	none
O=C(CSc1ccc2c(c1)OCCO2)Nc1cccnc1	ALR H2O2 inh 98.7
COc1cc(OC)cc(-c2cc(N)n(S(=O)(=O)Cc3ccccc3)n2)c1	AHR act 63
Clc1ccc(-c2nnc(Sc3nc4ccccc4o3)c3ccccc23)cc1	none
O=C(CCn1c(=O)oc2ccccc21)Nc1cccc(Cl)c1	none
COc1ccc(N2CCN(CC(=O)c3ccc(Cl)cc3)CC2)cc1	none
Cc1ccc(NC(=S)N/N=C2\CCCCC2C)cc1 (stereo not given)	none
Cc1ccc(NC(=O)CSc2nc(=O)n(CCCN(C)C)c3c2CCC3)c(C)c1	none
COc1cc(C=NNC(=O)c2ccc(NS(=O)(=O)c3cccs3)cc2)cc(Br)c1O	ALR H2O2 inh 78
COc1ccc(/C=N/NC(=O)c2ccc3c(c2)OCO3)cc1	none
O=C(NNC(=O)C1CCN(C(=O)Nc2ccccc2)CC1)c1ccc(F)cc1	none
COc1ccc(OC)c(NC(=O)NCCN2CCN(c3ccccc3)CC2)c1	ALR H2O2 inh inconclusive
Cc1cc(Nc2cccc(Cl)c2)nc(N2CCOCC2)n1	AHR act 51.8
O=C(O)c1cc(NCc2cccs2)ccc1N1CCOCC1	ALR H2O2 inh 98
O=C(N/C(=C/C=C/c1ccccc1)C(=O)N1CCOCC1)c1ccccc1Cl	AHR act 67
CCCCCCSc1nc(O)c(C2OC(=O)c3c2ccc(OC)c3OC)c(=O)n1CC (stereo not given)	ALR H2O2 inh 97.8
CSCCC(C(=O)OC1CCOC1=O)N1C(=O)c2ccccc2C1=O (stereo not given)	none
O=C(N/N=C/c1cccnc1)c1cccc(S(=O)(=O)N2CCCC2)c1	none
CN1C(=O)[C@@H]2[C@H](C1=O)[C@@H]1C(=O)Nc3ccccc3C(=O)N1[C@@H]2c1cccc(Br)c1	none
COc1cc2sc3ccc(-c4ccc(CN5CCOCC5)cc4)cc3c(=O)c2cc1OC	AHR act 51.5
NCC(c1ccccc1Cl)c1c[nH]c2ccccc12 (stereo not given)	AHR act 57.1
CCCCc1ccc(NC(=O)CN(C)CC(=O)Nc2ccccc2Cl)cc1	Bfl-1 A1 inh 18
CCN1C(=O)/C(=C\N(C)C)c2ccccc21	none (no result: ALR H2O2 inh)
CCCCC(=O)Nc1nc2c(s1)COc1ccccc1-2	AHR act 49 (no result: Bfl-1 A1 inh)
Cc1nc(N2CCC(C)CC2)c2c(C)c(C(=O)Nc3ccc(C)c(F)c3)sc2n1	none
CNC(=O)CCN(Cc1ccco1)S(=O)(=O)c1ccc(OC)c(OC)c1	none
CCn1c(SCC(=O)c2c(N)n(C3CC3)c(=O)[nH]c2=O)nnc1-c1ccoc1C	none
FCCCOc1ccc(-c2nccc(-c3ccc(F)cc3)n2)cc1	none
CCC(Oc1ccccc1)C(=O)O/N=C(\N)c1ccc(OC)c(OC)c1 (stereo not given)	none
CC(=O)Nc1ccc(N(C(=O)Cn2nnc3ccccc32)C(C(=O)NC2CCCC2)c2ccc(O)c(O)c2)cc1 (stereo not given)	ALR H2O2 inh 92.5
Cc1scc(-c2n[nH]c(=S)n2C(C)c2ccccc2)c1C (stereo not given)	ALR H2O2 inh 83
Cc1cc(NC(=O)CSCC(=O)N(c2ccc(F)cc2)C(C(=O)NC2CCCCC2)c2ccc(O)c(O)c2)no1 (stereo not given)	none
Cc1nn(-c2ccccc2)c2[nH]c(=O)c(CNCCN3CCOCC3)cc12	ALR H2O2 inh 91
COc1cc(/C=C2/C(=O)NN(c3ccc(F)cc3)C2=O)cc(Cl)c1O	ALR H2O2 inh inconclusive
Cc1ccc(C2=Nc3ccccc3N=C(C(Cl)Cl)C2)cc1	ALR H2O2 inh inconclusive (no result: Mot1-301 SUMO)
COc1ccc(C(=O)Nc2nnc(-c3ccccc3)s2)cc1	none (no result: AHR act)
Cc1cccc(N2CCN(c3cccc(C)c3)C2c2cccnc2)c1	ALR H2O2 inh 95.2
COc1ccc(/C=N/Nc2cc(C)nc3c(C)cccc23)cc1	AHR act 71
COc1cc(C(=O)N/N=C(\C)Cn2nc([N+](=O)[O-])cc2C)ccc1O	ALR H2O2 inh 83
Cc1ccc(S(=O)(=O)Nc2cc(C(C)C)c(O)cc2C)cc1	ALR H2O2 inh 97
COc1ccc(-c2[nH]c(-c3cccc(OC)c3)nc2SCC(=O)NC2CCCC2)cc1	AHR act 65
CCOC(=O)Nc1sc(C)c(C)c1C(=O)OCC	none
C/C(=N\NC(=O)c1cc(-c2ccc(Cl)s2)[nH]n1)c1ccncc1	AHR act 50
COc1ccc(CCNC(=O)CS(=O)Cc2nc(-c3ccc(C)cc3)oc2C)cc1OC (stereo not given)	ALR H2O2 inh 99
COC(=O)/C=C1/N/C(=N\c2nc(C)cc(C)n2)N(c2ccc(Cl)cc2)C1=O	none
OCCN=Cc1c(O)[nH]c2ccccc12	ALR H2O2 inh 99
N/C(=N\O)c1ccc(NC(=O)c2ccc(Br)o2)cc1	ALR H2O2 inh 98
C=CCNC(=O)CSc1nc2sc3c(c2c(=O)n1CCCOC)CCC3	ALR H2O2 inh 81
CC(NC(=O)[C@H](C)NC(=O)C1CC(=O)N(c2ccc3c(c2)OCO3)C1)c1ccccc1 (stereo not given in full)	none
O=C(CN1CCN(c2ccc(O)cc2)CC1)N1CCc2ccccc21	ALR H2O2 inh 80
COc1cc2c(CCNC(C)=O)c[nH]c2cc1O	ALR H2O2 inh 80.2
COc1ccc(N2CCN(C(=O)CCC(=O)N3CCOc4ccc(C)cc43)CC2)cc1	ALR H2O2 inh 97
CN(Cc1ccccc1)/C(=N/O)c1cccc(Cl)c1	none
CCCCCc1c2c(cc(O)c1C(=O)O)OC(=O)c1c(cc(OC)cc1C(=O)CCCC)O2	ALR H2O2 inh 98

Compound activity from PubChem BioAssay.
